Test results from the antibiotic and cytotoxicity screens of Wong et al. (2023).
Screen size: about 39,000 compounds; about 3,300 (8.5%) were called active. Many of the other results were omitted from the sample, so actives are more common in it than they were.

Test system: HepG2
Assay: cytotoxicity call (relative viability < 0.9)
Settings: 10 µM

SMILES	cytotoxicity call
CO[C@@H]1[C@@H](O[C@@H]2O[C@H](C)[C@@H](O[C@H]3C[C@@](C)(O)[C@@H](O)[C@H](C)O3)[C@H](N(C)C)[C@H]2O)[C@@H](CC=O)C[C@@H](C)[C@@H](O[C@H]2CC[C@H](N(C)C)[C@@H](C)O2)/C=C/C=C/CC(C)OC(=O)C[C@H]1OC(C)=O (stereo not given in full)	inactive
C=CCNc1ncnc2c1cnn2C	inactive
C[C@H](CO)N1C[C@H](C)[C@H](CN(C)Cc2ccc(Oc3ccccc3)cc2)Oc2ccc(NC(=O)Nc3cccc4ccccc34)cc2C1=O	active
C[C@H](CO)N1C[C@H](C)[C@H](CN(C)CC2CC2)OCCCC[C@H](C)Oc2ccc(NC(=O)Nc3cccc4ccccc34)cc2C1=O	inactive
CC(=O)O[C@H](C[C@H](O)[C@@](C)(CCC=C(C)C)O[C@H]1O[C@@H](CO)[C@@H](O)[C@@H](O)[C@@H]1O)/C(C)=C/COC[C@@H](O)[C@@H](O)[C@@H](O)[C@@H](O)CO	inactive
C[C@H](CO)N1C[C@H](C)[C@H](CN(C)S(=O)(=O)c2ccc(Cl)cc2)OCCCC[C@H](C)Oc2ccc(NC(=O)C3CCCCC3)cc2C1=O	inactive
CN1C(=O)c2cc(NC(=O)c3ccc(F)c(F)c3)ccc2OC[C@H]2O[C@H](CC(=O)N3CCOCC3)CC[C@H]21	inactive
C[C@H]1CN([C@@H](C)CO)C(=O)c2cccc(NS(=O)(=O)c3ccc(F)cc3)c2O[C@H]1CN(C)Cc1ccc(-c2ccccc2)cc1	inactive
C[C@H]1CN([C@@H](C)CO)C(=O)c2cccc(NS(C)(=O)=O)c2O[C@@H]1CN(C)Cc1ccc(C(=O)O)cc1	inactive
CN(C)CCC=C1c2ccccc2C=Cc2ccccc21.Cl	active
CC(C)NC(=O)N(C)C[C@H]1Oc2ccc(NC(=O)CCC(F)(F)F)cc2C(=O)N([C@@H](C)CO)C[C@H]1C	inactive
O=C(C[C@@H]1CC[C@@H]2[C@H](COC[C@@H](O)CN2S(=O)(=O)c2cccc(Cl)c2)O1)NC1Cc2ccccc2C1	inactive
C[C@@H]1CN([C@H](C)CO)C(=O)c2cc(NC(=O)C3CC3)ccc2O[C@H]1CN(C)S(=O)(=O)c1cn(C)cn1	inactive
C[C@H](CO)N1C[C@H](C)[C@@H](CN(C)C(=O)Nc2ccc(F)cc2)Oc2c(NC(=O)c3ccc(-c4nccs4)cc3)cccc2C1=O	inactive
C[C@H](CO)N1C[C@H](C)[C@@H](CN(C)C(=O)N[C@H](C)c2ccccc2)OCc2ccccc2-c2c(n(C)c3ccccc23)C1=O	inactive
O=C(CCCCCNC(=O)OCCCCO[C@@H]1C[C@H](c2ccc(C(F)(F)F)cc2)C=C(C(=O)N2CCN(Cc3ccc4c(c3)OCO4)CC2)O1)NO	inactive
C[C@@H]1CN([C@@H](C)CO)C(=O)c2cc(NC(=O)CCCN(C)C)ccc2O[C@@H](C)CCCCO[C@H]1CN(C)Cc1ccc(C(F)(F)F)cc1	inactive
CN1CCN(C(=O)C[C@H]2CC[C@H]3[C@@H](COC[C@H](O)CN3C(=O)C3CCCC3)O2)CC1	inactive
C[C@@H]1CN([C@@H](C)CO)C(=O)c2cc(C#CC3(O)CCCC3)cnc2O[C@H]1CN(C)S(=O)(=O)c1ccc(F)cc1	inactive
Cn1cnc(S(=O)(=O)N[C@@H]2CC[C@H](CC(=O)NCC3CC3)O[C@H]2CO)c1	inactive
C[C@@H]1CN([C@@H](C)CO)C(=O)CCCn2cc(nn2)CO[C@H]1CN(C)C(=O)Nc1ccc2c(c1)OCCO2	inactive
C[C@H]1C[C@@H]2[C@@H](C[C@@H]1C)N[C@@H]1C(=O)NC(=O)N[C@H]1N2C[C@H](O)[C@H](O)[C@H](O)CO	inactive

SMILES	cytotoxicity call
O=C1CO[C@H]2CN(S(=O)(=O)c3ccccc3)C[C@@H]2N1	inactive
O=C(CN1CCOCC1)N[C@@H]1CC[C@@H](CCNC(=O)Nc2cc(F)ccc2F)O[C@@H]1CO	inactive
C[C@H](CO)N1C[C@H](C)[C@H](CN(C)Cc2ccc(Cl)c(Cl)c2)Oc2ccc(NC(=O)Nc3ccccc3)cc2C1=O	inactive
C[C@H](CO)N1C[C@H](C)[C@@H](CN(C)CC2CCCCC2)OCc2ccccc2-c2c(n(C)c3ccccc23)C1=O	inactive
Cc1noc(C)c1S(=O)(=O)N(C)C[C@H]1Oc2ccc(NC(=O)Nc3ccccc3)cc2CC(=O)N([C@H](C)CO)C[C@@H]1C	inactive
CC(=O)O[C@H]1CC(C)(C)C[C@H]2[C@]13CO[C@@]21CC[C@H]2[C@@]4(C)CC[C@H](O[C@@H]5OC[C@H](O[C@@H]6O[C@H](CO)[C@@H](O)[C@H](O)[C@H]6O[C@@H]6OC[C@@H](O[C@@H]7O[C@H](CO)[C@@H](O)[C@H](O)[C@H]7O)[C@H](O)[C@H]6O)[C@H](O)[C@H]5O[C@@H]5O[C@H](CO)[C@@H](O)[C@H](O)[C@H]5O)[C@@](C)(CO)[C@@H]4CC[C@@]2(C)[C@]1(C)C[C@H]3O	active
Cc1noc(C)c1NC(=O)N(C)C[C@@H]1Oc2ccc(NC(=O)Nc3ccc(C(F)(F)F)cc3)cc2CC(=O)N([C@H](C)CO)C[C@@H]1C	inactive
C[C@H](CO)N1C[C@H](C)[C@@H](CN(C)S(=O)(=O)c2ccc(F)cc2)Oc2ccc(NS(=O)(=O)c3cccs3)cc2CC1=O	inactive
CN(C)CC(=O)N1[C@@H]2c3ccc(C4=CCCC4)c(=O)n3C[C@H]1[C@H](CO)[C@H]2C(=O)NCC1CC1	inactive
CC1(C(=O)O)CCC2(C)CCC3(C)C(=CC(=O)C4C5(C)CCC(O)C(C)(C)C5CCC43C)C2C1 (stereo not given)	inactive
O=C(Nc1ccc(C(F)(F)F)cc1)Nc1ccc2c(c1)[C@H]1C[C@@H](CC(=O)N3CCc4ccccc4C3)O[C@@H](CO)[C@H]1O2	inactive
O=C1O[C@H](c2ccccc2)[C@H](c2ccccc2)N2[C@H]1[C@@H](C(=O)O)[C@]1(C(=O)Nc3ccc(C#CC4=CCCCC4)cc31)[C@H]2c1ccc(O)cc1	inactive
C[C@@H]1CCCCO[C@H](CN(C)S(=O)(=O)c2ccc(F)cc2)[C@@H](C)CN([C@H](C)CO)C(=O)c2cc(NS(C)(=O)=O)ccc2O1	inactive
Cn1cnc(=N)c2[nH]cnc21	inactive
O=C(C[C@H]1C[C@@H]2c3cc(NC(=O)C4CCOCC4)ccc3O[C@@H]2[C@@H](CO)O1)NCc1ccc(Cl)cc1	inactive
COc1ccc(C#Cc2ccc3c(c2)[C@]2(C(=O)N3)[C@H](c3ccc(O)cc3)N3[C@H](c4ccccc4)[C@H](c4ccccc4)OC(=O)[C@H]3[C@@H]2C(=O)N2CCCCCCC2)cc1	inactive
CC(C)NC(=O)N(C)C[C@@H]1Oc2c(NC(=O)C3CCOCC3)cccc2C(=O)N([C@H](C)CO)C[C@@H]1C	inactive
CC(=O)OC[C@H]1O[C@@H](n2ccc(=O)[nH]c2=O)[C@H](OC(C)=O)[C@@H]1OC(C)=O	inactive
C[C@H](CO)N1C[C@H](C)[C@@H](CN(C)S(=O)(=O)c2ccccc2)Oc2ccc(NC(=O)Nc3cccc4ccccc34)cc2C1=O	inactive
COc1ccc(S(=O)(=O)N(C)C[C@H]2Oc3ncc(Br)cc3C(=O)N([C@@H](C)CO)C[C@@H]2C)cc1	inactive
C[C@H](CO)N1C[C@H](C)[C@H](CN(C)C(=O)Cc2ccccc2)OCCCC[C@H](C)Oc2ccc(NC(=O)Nc3ccc(F)cc3)cc2C1=O	inactive
COc1ccc([Si](C)(C)[C@H]2[C@H](CCO)O[C@@]3(C(=O)N(Cc4ccccc4)c4ccc(N5C(=O)COc6ccccc65)cc43)[C@@H]2C)cc1	active

SMILES	cytotoxicity call
CCOC(=O)c1c(CNCCN(CC)CC)n(-c2ccccc2)c2cc(Br)c(OC)cc12	active
C=CCNC(=O)[C@@H]1[C@H]2C(=O)O[C@H](c3ccccc3)[C@H](c3ccccc3)N2[C@H](c2ccccc2OCCO)[C@@]12C(=O)Nc1ccc(C#Cc3ccc(OC)cc3)cc12	inactive
C[C@@H]1CN([C@H](C)CO)C(=O)c2cc(NC(=O)Cn3cnnn3)ccc2O[C@@H]1CN(C)C(=O)Nc1ccccc1	inactive
C[C@H](CO)N1C[C@H](C)[C@@H](CN(C)Cc2ccc3c(c2)OCO3)Oc2ccc(NC(=O)Nc3ccc(C(F)(F)F)cc3)cc2CC1=O	active
C=CCOC(=O)[C@H]1[C@@H]2C(=O)O[C@@H](c3ccccc3)[C@@H](c3ccccc3)N2[C@@H](c2ccc(OCCOC(=O)[C@H]3C[C@H]4C(=O)N[C@@H](CC(C)C)C(=O)N4[C@H]3c3ccc(O)cc3)cc2)[C@]12C(=O)Nc1ccccc12	inactive
C[C@H](CCC(=O)NCC(=O)NCCS(=O)(=O)O)[C@H]1CC[C@H]2[C@@H]3[C@H](O)C[C@@H]4C[C@H](O)CC[C@]4(C)[C@H]3C[C@H](O)[C@]12C	active
Cc1ccc(Cc2nc(-c3ccc(Cl)cc3)cs2)cc1	active
COC1C(O)CC(=O)OC(C)CC=CC=CC(O)C(C)CC(CC=O)C1OC1OC(C)C(OC2CC(C)(O)C(OC(=O)CC(C)C)C(C)O2)C(N(C)C)C1O (stereo not given) [KITASAMYCINS [A1 shown] ]	inactive
C[C@@H]1CN([C@H](C)CO)S(=O)(=O)c2ccc(C#Cc3ccccc3)cc2O[C@@H]1CN(C)C(=O)CN(C)C	active
C[C@H](CO)N1C[C@H](C)[C@H](CN(C)Cc2ccc(Oc3ccccc3)cc2)Oc2ccc(NC(=O)Cc3ccccc3)cc2CC1=O	inactive
Cc1noc(C)c1NC(=O)N(C)C[C@@H]1OCCCC[C@H](C)Oc2ccc(NC(=O)CCC(F)(F)F)cc2C(=O)N([C@@H](C)CO)C[C@H]1C	inactive
COc1ccccc1C#Cc1ccc2c(c1)O[C@@H](CN(C)Cc1cccnc1)[C@@H](C)CN([C@@H](C)CO)S2(=O)=O	active
COCC(=O)NCc1cc(=O)n2c(n1)CN(c1ncccn1)CCC2	inactive
C[C@H]1CN([C@@H](C)CO)C(=O)c2cc(NC(=O)Cc3ccccc3)ccc2O[C@@H]1CN(C)Cc1ccc(-c2ccccc2)cc1	active
N#Cc1c(Oc2ccc(F)c(NC(=O)Cc3cccc(C(F)(F)F)c3)c2)ccc2nc(NC(=O)C3CC3)sc12	active
COc1ccc(S(=O)(=O)Nc2cccc3c2O[C@@H](CN(C)S(=O)(=O)c2ccccc2)[C@H](C)CN([C@H](C)CO)C3=O)cc1	inactive
C[C@@H]1CN([C@H](C)CO)C(=O)c2cccc(NS(=O)(=O)c3cccs3)c2O[C@@H]1CN(C)CC1CC1	inactive
COC(=O)[C@H](Cc1ccccc1)N1CC2=C[C@@H]([C@@H](O)CCn3cc(C(=O)NO)nn3)n3c(=O)n(C)c(=O)n3[C@@H]2[C@@H](C2CC2)O1	inactive
Cc1noc(C)c1S(=O)(=O)Nc1ccc2c(c1)CC(=O)N([C@H](C)CO)C[C@H](C)[C@H](CN(C)Cc1ccc(Oc3ccccc3)cc1)O2	inactive
C[C@@H]1CN([C@@H](C)CO)C(=O)c2cccc(NS(C)(=O)=O)c2O[C@@H]1CN(C)Cc1ccc(C(F)(F)F)cc1	inactive
COc1ccc(NC(=O)Nc2ccc3c(c2)C(=O)N([C@@H](C)CO)C[C@H](C)[C@H](CN(C)S(C)(=O)=O)O3)cc1	active
